Test results published in PubChem BioAssay (NCATS).
Results filed as inconclusive are left out. Entries that show only a call come without a potency. Calls of active or inactive are those of the source. Calls follow the shape of the full dose curve.

Columns and labels:
[1] = Cytotoxicity counterscreen for inhibitors of SARS-CoV-2 cell entry (AID 1645845); settings: cell viability (SARS-CoV-2 entry assay cells); series mostly up to 57.1 µM; also: nearly all actives have a fitted effect of over 50% in size
Summary of the method: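 48 h compound treatment (after 1 h preincubation), HEK293-ACE2 cells, 37 C/5% CO2; ATP luminescence endpoint; normalized to cell wells and media blanks.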

[2] = Primary qHTS to identify inhibitors of SARS-CoV-2 cell entry (AID 1645846); settings: SARS-CoV-2 pseudovirus cell entry assay, luminescence; activity change, negative = inhibition: at 57.1 µM (top of the series) unless noted; series mostly up to 57.1 µM; also: nearly all actives have a fitted effect of over 45% in size; also: potency is read from the fitted curve at half-maximal effect
Summary of the method: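 Inhibition of spike-mediated entry was scored in human ACE2-transfected Expi293F cells. Particles were MLV-pseudotyped with Wuhan-Hu-1 S carrying a 19-aa C-terminal deletion; signal was luciferase after two days, scaled between spike PP and fusion-protein-free PP.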

Row | Compound | Potency [1] | activity change, negative = inhibition [2] | Potency [2]
1 | C[C@@H](O)[C@H](N)C(=O)O | inactive | 0.235% [at 27.1 µM] | –
2 | Clc1ccc(Nc2nnc(Cc3ccncc3)c3ccccc23)cc1 | inactive | -4.34% | –
3 | CCCCC(=O)O[C@]1(C(=O)CO)CC[C@H]2[C@@H]3CCC4=CC(=O)CC[C@]4(C)[C@H]3[C@@H](O)C[C@@]21C | inactive | – | inactive
4 | NCCNC(=O)c1ccc(Cl)cn1 | inactive | -12.8% | –
5 | COc1ccccc1OC(=O)Oc1ccccc1OC | inactive | – | inactive
6 | CC(=O)OCC(=O)NCCCOc1cccc(CN2CCCCC2)c1 | inactive | – | inactive
7 | OCC(CO)N[C@H]1C[C@](O)(CO)[C@@H](O)[C@H](O)[C@H]1O | inactive | – | inactive
8 | CC1(C)O[C@@H]2C[C@H]3[C@@H]4CCC5=CC(=O)CC[C@]5(C)[C@@]4(F)[C@@H](O)C[C@]3(C)[C@]2(C(=O)CCl)O1 | inactive | – | inactive
9 | O=C1CC2(CCCC2)CC(=O)N1CCCCN1CCN(c2ncccn2)CC1 | inactive | 0.863% | –
10 | CCOC(=O)Nc1ccc(NCc2ccc(F)cc2)nc1N | inactive | -22.5% | –
11 | CC(C)(C)CC(=O)OCC(=O)[C@@]1(O)CC[C@H]2[C@@H]3CCC4=CC(=O)C=C[C@]4(C)[C@H]3[C@@H](O)C[C@@]21C | inactive | – | inactive
12 | CCN(CC)C(=O)C1CN2CCc3cc(OC)c(OC)cc3C2CC1OC(C)=O (stereo not given) | inactive | – | inactive
13 | CCn1cc(C(=O)O)c(=O)c2cc(F)c(N3CCNCC3)nc21 | inactive | – | inactive
14 | C=CCc1ccccc1OCC(O)CNC(C)C (stereo not given) | inactive | -22.8% | –
15 | CO/N=C(/C(=O)N[C@@H]1C(=O)N2C(C(=O)O)=C(Cn3nnc(C)n3)CS[C@H]12)c1csc(N)n1 | inactive | – | inactive
16 | CCCc1ncc(C[n+]2ccccc2C)c(N)n1 | inactive | 0.0229% | –
17 | Oc1cc(O)c2c(c1)O[C@H](c1ccc(O)c(O)c1)[C@H](O)C2 | inactive | -5.55% | –
18 | CCOC(=O)[C@H](CCc1ccccc1)N[C@H]1CCc2ccccc2N(CC(=O)O)C1=O | inactive | -24.9% | –
19 | Cc1c(-c2ccccc2)oc2c(C(=O)OCCN3CCCCC3)cccc2c1=O | inactive | -5.61% | –
20 | O=c1ccc2ccccc2o1 | inactive | – | inactive

Row | Compound | Potency [1] | activity change, negative = inhibition [2] | Potency [2]
21 | O=C(c1ccc(F)cc1)C1CCN(CCn2c(=O)[nH]c3ccccc3c2=O)CC1 | inactive | -1.25% | –
22 | CCOC(=O)c1ccc(C#Cc2ccc3c(c2)C(C)(C)CCS3)nc1 | inactive | – | inactive
23 | CCCC(=O)OC[C@@H](OC(=O)CCC)[C@@H](OC(=O)CCC)[C@H](Cn1c2nc(=O)[nH]c(=O)c-2nc2cc(C)c(C)cc21)OC(=O)CCC | inactive | -16.8% | –
24 | C[C@H](N)[C@H](O)c1cccc(O)c1 | inactive | 1.07% | –
25 | C#C[C@]1(OC(C)=O)CC[C@H]2[C@@H]3CCC4=C/C(=N/O)CC[C@@H]4[C@H]3CC[C@@]21CC | inactive | -15.4% | –
26 | CCOC(=O)NNc1nncc2ccccc12 | inactive | – | inactive
27 | CCCN(CCC)C(=O)C(CCC(=O)OCCCN1CCN(CCOC(=O)Cc2c(C)n(C(=O)c3ccc(Cl)cc3)c3ccc(OC)cc23)CC1)NC(=O)c1ccccc1 (stereo not given) | inactive | – | 28.2 µM (active)
28 | Nc1ccc(C(=O)NCC(=O)O)cc1 | inactive | 4.24% | –
29 | CC(C)(Oc1ccc(CCNC(=O)c2ccc(Cl)cc2)cc1)C(=O)O | inactive | – | inactive
30 | Cn1cnc2c1c(=O)[nH]c(=O)n2C | inactive | – | inactive
31 | Nc1ccc(S(=O)(=O)Nc2nccs2)cc1 | inactive | 4.2% | –
32 | CCN1C(=O)c2ccccc2C1Nc1ccc(OCCN2CCCCC2)cc1 (stereo not given) | inactive | 0.117% | –
33 | Cc1c(N(C)C)c(=O)n(-c2ccccc2)n1C | inactive | -10.1% | –
34 | CC(C(=O)O)c1ccc(CC2CCCC2=O)cc1 (stereo not given) | inactive | – | inactive
35 | C[N+](C)(C)CCOC(=O)CCC(=O)OCC[N+](C)(C)C | inactive | – | inactive
36 | CCC1Nc2cc(Cl)c(S(N)(=O)=O)cc2S(=O)(=O)N1 (stereo not given) | inactive | – | inactive
37 | CCC(=O)O[C@]1(C(=O)SCF)[C@H](C)C[C@H]2[C@@H]3C[C@H](F)C4=CC(=O)C=C[C@]4(C)[C@@]3(F)[C@@H](O)C[C@@]21C | inactive | – | inactive
38 | CC/C(=C(/CC)c1ccc(O)cc1)c1ccc(O)cc1 | inactive | – | 17.8 µM (active)
39 | Oc1ccc(C(O)CNCCCCCCNCC(O)c2ccc(O)c(O)c2)cc1O (stereo not given) | inactive | – | inactive
40 | C[C@@H](C1=C(CCN(C)C)Cc2ccccc21)c1ccccn1 | inactive | -25.9% | –
